# In PubChem BioAssay:
# Assay: binders of probe aHhip on microarray, primary screen, stem cell growth factor project, biochemical, small-molecule microarray, fluorescence 635/667 (AID 1087);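 also: score merges spot fluorescence at 667nm with spot signal to noise ratio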
# Conditions: higher = more signal
row,SMILES,composite z-score
1,O=C1O[C@@H](c2ccccc2)[C@@H](c2ccccc2)N2[C@@H](c3ccc(O)cc3)[C@]3(C(=O)Nc4ccc(C#CC5=CCCCC5)cc43)[C@@H](C(=O)N3CCN(c4ncccn4)CC3)[C@H]12,0.0116
2,CC(C)C[C@@H]1NC(=O)[C@H]2C[C@@H](C(=O)NCCCCCC[N+](C)(C)C)[C@@H](c3cccc(OCCO)c3)N2C1=O,-0.134
3,CCOC(=O)C[C@H]1[C@H](OC(=O)c2ccccc2-c2ccccc2)[C@@H](NC(=O)c2ccc3ccccc3n2)c2cc(OCCCO)ccc2N1C(=O)c1ccc2ccccc2n1,-0.0994
4,C[C@H]1C2=C3C(CC[C@H]4C(OCc5ccc(F)cc5C(F)(F)F)OC[C@](C)([C@@H]34)N(C(=O)OC(C)(C)C)C2)C(CO)C1CO (some centres not stated),0.2
5,CCOc1cc(C(O)C2C=CC3C(=O)N(C)C(=O)C3N2N2CCCCC2)ccc1O (configuration not stated),0.0139
6,C=C(COC)/C(=C/C[C@@H](OC(=O)c1ccncc1)c1cccc(OCCO)c1)c1cnc2ccccc2c1,0.251
7,C=C(CCCC)/C(=C/C[C@@H](OC(C)=O)c1ccc(CO)o1)c1cc(C(=O)OC)ccc1OC,0.0826
8,CC(C)(C)OC(=O)CC[C@]1(C(=O)NCCN2CCOCC2)N=C(c2ccc(OCCCO)cc2)O[C@H]1c1ccccc1N=[N+]=[N-],0.913
9,Cc1ccc(S[C@]2(C(=O)NCC(F)(F)F)CC(=O)N(Cc3ccccc3)[C@@H]2c2ccc(CO)cc2)cc1,-0.266
10,COc1ccc(C#Cc2ccc3c(c2)[C@]2(C(=O)N3)[C@H](C(=O)N3CCc4cc(OC)c(OC)cc4C3)[C@H]3C(=O)O[C@H](c4ccccc4)[C@H](c4ccccc4)N3[C@@H]2c2ccc(O)cc2)cc1,-0.12
11,CN1C(=O)[C@@]2(CCS(=O)(=O)c3ccccc3)N=C(c3ccc(OCCCO)cc3)O[C@H]2c2ccccc21,-0.04
12,CC(C)C(=C=CC[C@@H](O)c1ccccc1OCCO)C[C@@H](O)COCc1ccccc1,-0.199
13,COc1ccc(C(O)C2C=CC3C(=O)N(Cc4ccccc4)C(=O)C3N2n2cnnc2)c2ccccc12 (configuration not stated),-0.162
14,CCOC(=O)C[C@H]1[C@H](OC(=O)c2ccccc2-c2ccccc2)[C@@H](NC(=O)CC(C)C)c2cc(OCCCO)ccc2N1C(=O)c1ccc2ccccc2n1,0.0274
15,C=CC[C@H](OC(=O)Nc1ccc(OC)cc1)c1ccc(O)c2ccccc12,0.176
16,COc1ccc(C(O)C2C=CC3C(=O)N(c4ccccc4)C(=O)C3N2Nc2ccccc2)cc1OCc1ccccc1 (configuration not stated),0.0515
17,O=C1NC(=O)C2C1C=CC(C(O)c1cc(C(F)(F)F)cc(C(F)(F)F)c1)N2Nc1ccc(Cl)cc1Cl (configuration not stated),-0.0346
18,C=CCC(OC(C)=O)[C@@H]1[C@@H](N(Cc2cc3ccccc3o2)C(=O)Cc2ccc(F)cc2)c2cc(OCCCO)ccc2N1C(=O)c1ccc2ccccc2n1 (some centres not stated),0.0881
19,COCCOC(=O)N1C(=O)[C@@]2(c3cc(C#CC4=CCCCC4)ccc31)[C@H](c1ccc(O)cc1)N1[C@H](c3ccccc3)[C@H](c3ccccc3)OC(=O)[C@H]1[C@@H]2C(=O)Nc1nc2ccccc2s1,0.0972
20,COCCOC(=O)N1C(=O)[C@@]2(c3cc(C#CC4(O)CCCCCC4)ccc31)[C@H](C(N)=O)[C@H]1C(=O)O[C@H](c3ccccc3)[C@H](c3ccccc3)N1[C@@H]2c1ccc(O)cc1,0.192
21,COC(=O)[C@H](Cc1ccccc1)N1CC(/C=C/C2CC2)=C[C@@H]1[C@@H](O)Cc1ccccc1,0.177
22,C=C(/C(=C/C[C@@H](OC(=O)c1ccncc1)c1ccccc1OCCO)c1cc(C(=O)OC)ccc1OC)C(C)C,0.0854
23,COc1cc(CO)cc(I)c1O[C@H]1C=C(C(=O)NCCO)C[C@@H](N(Cc2ccc(F)cc2)C(=O)C2CCCO2)[C@@H]1O (some centres not stated),0.142
24,NC(=O)NCC#Cc1ccc2c(c1)[C@]1(C(=O)N2)[C@H](c2ccc(O)cc2)N2[C@H](c3ccccc3)[C@H](c3ccccc3)OC(=O)[C@H]2[C@@H]1C(=O)Nc1nc2ccccc2s1,0.0881
25,CCOC(=O)C1=CC[C@@H](c2cc(Cl)ccc2Cl)N(S(=O)(=O)c2ccc(C)cc2)[C@H]1c1ccc(OC)cc1,0.082
26,COc1ccc(NN2C(C(O)c3ccccn3)C=CC3C(=O)N(C4CCCCC4)C(=O)C32)cc1 (configuration not stated),-0.152
27,COc1ccc([Si](C)(C)[C@H]2[C@H](CCO)O[C@@]3(C(=O)N(Cc4cccc(N5CCCCC5=O)c4)c4ccccc43)[C@@H]2C)cc1,0.176
